Laboratory results published in ChEMBL document CHEMBL3988442, “University of Dundee, Small-Polar-MMV Screening Library” (2021).
Where “and” joins values, the source holds several entries; their conditions need not be identical. Equal values may be shown once. For some of these results: Entries with a potency or affinity are not part of this list.

Experiments:
Set-up in all cases: scale not given: direction of the effect not stated beside the values
[1] = biological target: Protein translocase subunit SecA (Escherichia coli (strain K12)) (UniProt P10408); test: Assay to Identify E. coli SecA ATPase Inhibitors; format: functional; details: 30 µM
[2] = biological target: T1, Ubiquitin-activating enzyme e1, putative (Leishmania donovani (strain BPK282A1)) (UniProt E9BSI1); test: Leishmania donovani Ubiquitin Activating Enzyme (LdE1); format: functional; details: 30 µM
T1 sequence (whole entry): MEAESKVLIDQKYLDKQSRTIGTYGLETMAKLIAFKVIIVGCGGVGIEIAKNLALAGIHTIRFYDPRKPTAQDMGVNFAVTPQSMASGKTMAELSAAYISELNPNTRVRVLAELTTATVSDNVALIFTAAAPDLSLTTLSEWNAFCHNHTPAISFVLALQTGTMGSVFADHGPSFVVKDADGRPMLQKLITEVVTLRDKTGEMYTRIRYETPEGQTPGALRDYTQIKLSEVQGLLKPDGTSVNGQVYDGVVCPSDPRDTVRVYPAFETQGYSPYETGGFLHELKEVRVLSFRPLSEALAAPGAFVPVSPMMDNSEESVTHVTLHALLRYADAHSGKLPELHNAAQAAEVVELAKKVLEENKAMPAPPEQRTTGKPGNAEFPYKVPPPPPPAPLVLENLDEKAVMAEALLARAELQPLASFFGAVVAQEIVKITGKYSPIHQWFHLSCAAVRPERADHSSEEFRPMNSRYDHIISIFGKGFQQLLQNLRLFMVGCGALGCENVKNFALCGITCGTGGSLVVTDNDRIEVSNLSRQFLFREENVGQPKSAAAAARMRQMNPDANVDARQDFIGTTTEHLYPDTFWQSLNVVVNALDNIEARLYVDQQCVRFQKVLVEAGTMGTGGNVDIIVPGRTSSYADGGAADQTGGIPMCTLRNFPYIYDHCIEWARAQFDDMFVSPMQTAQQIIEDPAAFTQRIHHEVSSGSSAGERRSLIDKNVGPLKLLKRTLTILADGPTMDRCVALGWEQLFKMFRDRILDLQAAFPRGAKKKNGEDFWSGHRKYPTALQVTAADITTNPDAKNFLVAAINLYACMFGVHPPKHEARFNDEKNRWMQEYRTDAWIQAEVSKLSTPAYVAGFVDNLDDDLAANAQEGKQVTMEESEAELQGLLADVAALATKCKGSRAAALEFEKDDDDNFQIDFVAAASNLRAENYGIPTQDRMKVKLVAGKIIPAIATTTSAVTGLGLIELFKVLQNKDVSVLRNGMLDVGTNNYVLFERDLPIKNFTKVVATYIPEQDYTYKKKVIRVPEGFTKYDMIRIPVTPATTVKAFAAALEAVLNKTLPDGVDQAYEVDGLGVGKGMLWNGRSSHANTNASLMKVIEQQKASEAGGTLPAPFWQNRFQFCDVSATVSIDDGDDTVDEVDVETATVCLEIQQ

[3] = biological target: AMP-activated protein kinase, AMPK (Homo sapiens) (UniProt P54646+O43741+P54619+Q9UGJ0+Q9Y478+Q13131+Q9UGI9); test: AMP-dependent Kinase enzyme assay. An in vitro enzyme assay that detects ADP turnover that is directly proportional to AMPK activity. This uses naive AMPK that is activated during the assay with MK-8722; format: functional; details: 30 µM
[4] = biological target: Sialic acid-binding Ig-like lectin 9 (Homo sapiens) (UniProt Q9Y336); test: Hs-Siglec9 ALPHAscreen SOP 20170721; details: 10 µM
Trypanosoma cruzi = test: Trypanosoma cruzi phosphomannomutase and mannose-1-phosphate guanylyltransferase assay; format: functional; details: 10 µM
[5] = biological target: T2, Arginase-2, mitochondrial (Homo sapiens) (UniProt P78540); test: in vitro enzyme assay to detect the production of urea directly proportional to the activity of Arginase II; format: functional; also: in the data most compounds retested in dose-response had high values
T2 sequence (whole entry): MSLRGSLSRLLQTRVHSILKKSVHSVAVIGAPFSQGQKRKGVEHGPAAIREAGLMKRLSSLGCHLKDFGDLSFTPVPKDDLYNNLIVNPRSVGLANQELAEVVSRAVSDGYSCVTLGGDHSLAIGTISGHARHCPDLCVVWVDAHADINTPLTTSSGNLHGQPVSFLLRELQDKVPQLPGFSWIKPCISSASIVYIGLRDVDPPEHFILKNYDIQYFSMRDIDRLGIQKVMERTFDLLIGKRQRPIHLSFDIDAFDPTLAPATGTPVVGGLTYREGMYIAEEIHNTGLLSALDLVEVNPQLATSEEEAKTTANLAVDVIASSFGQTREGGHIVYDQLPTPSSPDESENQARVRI

[6] = biological target: T3, Proteasome subunit beta (Trypanosoma cruzi) (UniProt O96673); test: Trypanosoma cruzi proteasome chymotrypsin-like activity (TcProtChymo) assay.; also: in the data most compounds retested in dose-response had high values; format: functional; details: 9.37 µM
T3 sequence (whole entry): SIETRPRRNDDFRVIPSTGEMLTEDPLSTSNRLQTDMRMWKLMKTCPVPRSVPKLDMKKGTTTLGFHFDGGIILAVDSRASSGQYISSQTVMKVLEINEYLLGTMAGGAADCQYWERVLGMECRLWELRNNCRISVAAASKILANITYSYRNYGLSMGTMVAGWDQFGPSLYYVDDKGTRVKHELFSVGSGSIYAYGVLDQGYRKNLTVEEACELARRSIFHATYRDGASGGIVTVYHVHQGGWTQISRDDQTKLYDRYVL

Homo sapiens = species: Homo sapiens; test: To identify inhibition of the IFN signalling (Jak-Stat) pathway via expression of an eGFP reporter gene under the control of an IFN-stimulated response element (ISRE) containing MxA promoter.; format: functional; details: 30 µM
[7] = biological target: T4, Tyrosyl-tRNA synthetase, putative (Trypanosoma cruzi (strain CL Brener)) (UniProt Q4DSP6); test: Trypanosoma cruzi tyrosyl tRNA synthetase (TcYRS) _High Tyrosine SOP; format: functional; details: 30 µM; also: in the data most compounds retested in dose-response had high values
T4 sequence (whole entry): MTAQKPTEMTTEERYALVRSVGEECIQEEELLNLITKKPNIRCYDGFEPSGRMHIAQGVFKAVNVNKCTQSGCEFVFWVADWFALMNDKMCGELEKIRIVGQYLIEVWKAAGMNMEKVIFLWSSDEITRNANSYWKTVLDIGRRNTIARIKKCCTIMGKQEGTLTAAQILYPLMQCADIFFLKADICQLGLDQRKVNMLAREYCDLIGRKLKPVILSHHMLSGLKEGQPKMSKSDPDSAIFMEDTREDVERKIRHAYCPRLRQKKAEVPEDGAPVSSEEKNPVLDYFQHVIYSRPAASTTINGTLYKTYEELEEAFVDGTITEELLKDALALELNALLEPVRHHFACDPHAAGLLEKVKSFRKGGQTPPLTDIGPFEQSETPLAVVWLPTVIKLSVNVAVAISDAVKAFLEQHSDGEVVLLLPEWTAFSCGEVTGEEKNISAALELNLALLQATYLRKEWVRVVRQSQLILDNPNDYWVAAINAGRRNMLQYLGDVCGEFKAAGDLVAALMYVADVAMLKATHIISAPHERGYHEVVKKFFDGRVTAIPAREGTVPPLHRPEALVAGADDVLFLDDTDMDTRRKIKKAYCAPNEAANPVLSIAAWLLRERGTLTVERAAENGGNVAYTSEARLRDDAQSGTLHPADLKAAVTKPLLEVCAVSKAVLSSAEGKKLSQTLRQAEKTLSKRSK

[8] = biological target: T4, Tyrosyl-tRNA synthetase, putative (Trypanosoma cruzi (strain CL Brener)); test: Trypanosoma cruzi tyrosyl tRNA synthetase (TcYRS) SOP; format: functional; details: 30 µM
[9] = biological target: Chromo domain-containing protein 1 (Saccharomyces cerevisiae (strain ATCC 204508 / S288c) (Baker's yeast)) (UniProt P32657); test: ScCHD-1 Enzyme Inhibition Assay; format: functional; details: 30 µM; also: in the data most compounds retested in dose-response had high values
N/A = test: Trypanosoma cruzi proteasome luciferase counter-screen; format: functional; details: 9.37 µM

Chain of Protein translocase subunit SecA (Escherichia coli (strain K12)) (P10408 whole entry): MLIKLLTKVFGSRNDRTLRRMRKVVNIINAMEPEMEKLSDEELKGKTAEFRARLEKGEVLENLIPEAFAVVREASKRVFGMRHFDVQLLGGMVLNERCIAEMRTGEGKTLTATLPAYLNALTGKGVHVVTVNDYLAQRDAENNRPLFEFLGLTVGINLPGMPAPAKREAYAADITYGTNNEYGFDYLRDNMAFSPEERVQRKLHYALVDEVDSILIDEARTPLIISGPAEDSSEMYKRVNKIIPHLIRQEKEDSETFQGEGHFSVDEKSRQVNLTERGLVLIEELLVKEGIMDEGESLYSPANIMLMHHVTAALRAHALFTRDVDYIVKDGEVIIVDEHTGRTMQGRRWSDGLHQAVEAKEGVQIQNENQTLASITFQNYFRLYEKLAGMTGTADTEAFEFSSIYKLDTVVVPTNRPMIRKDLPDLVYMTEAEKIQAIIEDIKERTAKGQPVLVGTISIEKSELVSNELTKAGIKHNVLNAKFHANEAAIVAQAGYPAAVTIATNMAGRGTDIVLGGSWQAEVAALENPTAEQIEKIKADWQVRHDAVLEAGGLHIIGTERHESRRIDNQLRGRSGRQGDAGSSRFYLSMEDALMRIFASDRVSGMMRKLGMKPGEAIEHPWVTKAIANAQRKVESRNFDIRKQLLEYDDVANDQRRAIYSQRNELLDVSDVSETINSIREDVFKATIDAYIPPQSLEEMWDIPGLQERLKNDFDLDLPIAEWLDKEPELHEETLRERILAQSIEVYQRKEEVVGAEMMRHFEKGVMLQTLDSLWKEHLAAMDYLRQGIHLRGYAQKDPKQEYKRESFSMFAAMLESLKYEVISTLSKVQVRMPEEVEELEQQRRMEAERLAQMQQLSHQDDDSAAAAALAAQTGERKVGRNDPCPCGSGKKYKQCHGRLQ
Chain of Sialic acid-binding Ig-like lectin 9 (Homo sapiens) (Q9Y336 whole entry): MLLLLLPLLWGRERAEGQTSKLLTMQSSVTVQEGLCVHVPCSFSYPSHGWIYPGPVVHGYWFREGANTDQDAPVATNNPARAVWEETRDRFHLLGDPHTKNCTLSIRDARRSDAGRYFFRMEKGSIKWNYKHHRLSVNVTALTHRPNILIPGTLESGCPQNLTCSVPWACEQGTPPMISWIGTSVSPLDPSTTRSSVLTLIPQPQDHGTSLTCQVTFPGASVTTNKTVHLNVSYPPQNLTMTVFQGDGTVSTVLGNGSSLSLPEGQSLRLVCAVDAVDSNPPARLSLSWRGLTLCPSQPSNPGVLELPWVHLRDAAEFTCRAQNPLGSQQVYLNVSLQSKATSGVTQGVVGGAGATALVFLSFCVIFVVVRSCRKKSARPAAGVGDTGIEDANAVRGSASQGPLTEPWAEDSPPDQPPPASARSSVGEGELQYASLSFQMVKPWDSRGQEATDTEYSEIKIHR
Chain of Chromo domain-containing protein 1 (Saccharomyces cerevisiae (strain ATCC 204508 / S288c) (Baker's yeast)) (P32657 whole entry, the tested form may be a part): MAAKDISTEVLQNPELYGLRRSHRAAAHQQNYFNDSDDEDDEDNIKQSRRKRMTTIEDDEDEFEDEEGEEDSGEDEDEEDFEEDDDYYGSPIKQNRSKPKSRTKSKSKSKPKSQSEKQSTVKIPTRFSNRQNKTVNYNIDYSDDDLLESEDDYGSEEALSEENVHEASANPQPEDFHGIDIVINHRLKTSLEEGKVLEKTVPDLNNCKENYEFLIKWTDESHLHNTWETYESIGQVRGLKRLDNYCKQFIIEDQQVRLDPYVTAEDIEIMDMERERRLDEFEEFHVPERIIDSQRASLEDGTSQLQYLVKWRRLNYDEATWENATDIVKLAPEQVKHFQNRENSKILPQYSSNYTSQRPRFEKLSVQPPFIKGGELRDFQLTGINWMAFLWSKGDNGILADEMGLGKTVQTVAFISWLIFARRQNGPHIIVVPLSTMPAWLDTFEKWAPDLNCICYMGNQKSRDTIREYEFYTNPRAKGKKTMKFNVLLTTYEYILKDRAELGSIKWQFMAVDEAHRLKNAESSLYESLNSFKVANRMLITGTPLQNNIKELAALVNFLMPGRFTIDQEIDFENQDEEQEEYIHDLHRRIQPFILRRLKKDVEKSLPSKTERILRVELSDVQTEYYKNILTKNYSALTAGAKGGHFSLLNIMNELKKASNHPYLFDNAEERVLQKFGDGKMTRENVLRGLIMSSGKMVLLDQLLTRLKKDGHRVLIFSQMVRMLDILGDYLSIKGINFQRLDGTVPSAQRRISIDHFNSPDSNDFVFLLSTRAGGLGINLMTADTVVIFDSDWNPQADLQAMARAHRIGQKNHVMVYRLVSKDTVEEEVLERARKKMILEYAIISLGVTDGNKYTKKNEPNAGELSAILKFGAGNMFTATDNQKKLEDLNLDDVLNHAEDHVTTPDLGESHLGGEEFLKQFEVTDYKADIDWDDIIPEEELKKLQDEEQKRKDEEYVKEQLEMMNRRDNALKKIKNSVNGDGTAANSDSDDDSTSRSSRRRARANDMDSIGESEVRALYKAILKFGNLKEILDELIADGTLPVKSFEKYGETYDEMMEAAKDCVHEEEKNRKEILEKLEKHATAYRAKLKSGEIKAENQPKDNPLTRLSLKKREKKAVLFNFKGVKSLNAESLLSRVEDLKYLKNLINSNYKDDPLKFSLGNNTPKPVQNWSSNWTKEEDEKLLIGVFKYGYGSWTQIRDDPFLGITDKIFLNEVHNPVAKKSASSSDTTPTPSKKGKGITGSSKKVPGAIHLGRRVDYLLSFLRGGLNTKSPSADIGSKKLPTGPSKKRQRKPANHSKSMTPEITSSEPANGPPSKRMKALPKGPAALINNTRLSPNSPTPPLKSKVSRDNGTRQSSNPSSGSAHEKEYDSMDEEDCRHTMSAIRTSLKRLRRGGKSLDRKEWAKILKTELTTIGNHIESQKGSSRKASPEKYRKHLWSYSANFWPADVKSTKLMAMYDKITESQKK

SMILES	Percent Effect [1] [%]	Percent Effect [2] [%]	Percent Effect [3] [%]	Percent Effect [4] [%]	Percent Effect (Trypanosoma cruzi) [%]	Percent Effect ([5]; 33.3 µM) [%]	Percent Effect [6]	Percent Effect (Homo sapiens) [%]	Percent Effect [7] [%]	Percent Effect [8] [%]	Percent Effect [9] [%]	Percent Effect (N/A)	Percent Effect ([5]; 30 µM) [%]
Cc1ncsc1C(=O)NCCSCc1cccs1	-1.5	2.7	-1.07	13.7	3.44	-3.14	7.9%	16.5	0	11	-5.27		
Cc1ccc(N2CC[C@H]3O[C@@H](C(=O)NCc4ccco4)CC[C@H]32)nn1	-3.84	11.7		-7.1	0.487	4.05	34.9% and 42.6% and 44.7%	2.02	12.1	12.8	-1.01	17.7% and 15.6%	
CCN(CC1CCOC1)C(=O)Nc1ccc(N2CCCC2)nc1 (stereo not given)	-6.5	12.8		-1.33	5.35	2.87	14.2%	10.2	7.18	18.1	-10.3		
CCn1cc(Br)c(C(=O)NCc2cnn(C)c2)n1	-1.67	13	-0.504	11.9	6.79	-6.9	13%	1.3	8.6	21	18.8		
CN(C)c1cc(CNC(=O)Nc2ccc(F)cc2)ccn1	2.4	17.9		-9.83	3.29	0.41	47.8% and 47.4% and 50.2%	6.94	7.18	25.3	-3.18	25.9% and 25.6%	
CCc1nnc2n1CCN(Cc1csc(-c3ccc(C)o3)n1)C2	-2.83	10.3		-4.26	7.42	1.23	36.4% and 37.5% and 36.1%	4.79	8.13	22.9	-6.08	6.53% and 0.633%	
c1ccc(-c2ccc(C3CNCCO3)nc2)cc1 (stereo not given)	-1.91	14.7		-4.38	-2.37	-3.1	41% and 49.8% and 42.6%	-23.6	3.17	7.5	-25.7	18% and 21%	
O=C(NCCCN1CCOCC1)c1ccn(-c2ccc3ccccn23)n1	-0.779	6.49		1.13	-2.43	-4.05	30.3% and 30.6% and 42.5%	5.6	8.95	7.69	1.74	15% and 12%	
Cc1nc(C)n(CC2CCCN2Cc2nc(N)c3ccccc3n2)n1 (stereo not given)	-1.49	21.3		-3.38	3.81	-3.1	16.4% and 18.4% and 30.6%	8.71	6.84	15.4	-17.8	8.36% and 7.38%	
CCC(CC)C(=O)N1CCC2(C1)CN(c1ccccc1)C(=O)CN2C (stereo not given)	-1.78	3.9		-5.2	-8.08	4.86	14.7%	-19.6	5.79	0	-2.51		
CCNC(=O)c1ccnc(NCC2COc3cc(OC)ccc3C2)c1 (stereo not given)	-6.93	5.41		2.93	-3.78	-1.05	23.6%	24.8	2.66	7.32	-4.55		0.54
COc1ccccc1OCC(=O)Nc1ncccc1Cl	-3.19	15.3	-6.62	22.9	2.62	-2.65	4.39%	-9.45	3.16	10.3	-3.43		
CCn1nc2c(cc1=O)CN(Cc1nc(CCOC)no1)CC2	-2.71	5.13		-1.28	4.6	9.43	0.427%	4.98	0.478	8.43	-3.33		
COc1ccc(CC(=O)N2CCCC(n3cc(C)cn3)C2)cc1F (stereo not given)	-2.21	-2.67		3.32	0.201	2.66	4.16%	3.46	2.63	2.56	-4.37		
Cc1nc(C)c(C(=O)OCCNc2ncccc2C#N)s1	-3.81	10.4		12.8	-7.09	1.02	71.6% and 65.6% and 62.3%	32.9	2.94	9.41	0.0387	28.5% and 30.6%	
Cn1ccc(C(=O)NCc2cccc(CN3CCCC3)c2)cc1=O	-1.76	20.8		0.574	2.05	-6.35	19.2% and 18.4% and 34%	-14.3	11.8	30.6	-13	12% and 8.64%	
Cc1nc(N)sc1C(=O)N1CCCC(c2nccn2CCCN(C)C)C1 (stereo not given)	-5.86	10.8		10.2	7.47	-3.15	13.2%	7.55	11.2	9.76	95.1		9.19
CCOCC1CN(Cc2cnn(C)c2)Cc2ncn(CC3CC3)c21 (stereo not given)	-6.63	-1.3		9.29	-1.66	-3.64	2.21%	10.9	1.58	-5.13	0.231		
O=S(=O)(NCC1(O)CCOc2ccccc21)c1ccc(Br)s1 (stereo not given)	-7.03	2.74	6.4	-1.37	-3.72	-1.82	4.97%	21.1			-2.54		
COc1cccc(-c2nc(CNCCn3cccn3)cs2)c1	-0.562	-2.56		-1.83	-5.54	2.46	59.5% and 60.9% and 43.9%	37.8	4.31	6.02	1.48	31.8% and 30.9%	
CN(C)[C@H]1CCCCN(C(=O)CCc2csc(N)n2)C1	-6.59	2.7		-1.59	1.46	-0.35	9.76%	-5.61	3.72	7.32	0.286		2.7
Cc1ccc(C)c(C(C(=O)O)N2CCCN(Cc3ccccn3)CC2)c1 (stereo not given)	-6.39	5.41		1.19	-2.23	4.54	16.3%	23.2	6.92	14.6	-4.84		0.54
